Laboratory results reported in the supplement of paper PMC11537057.
Where a name gives a salt, the structure may show the parent alone. Out of some 1,700 compounds screened, about 15 (0.9%) showed activity. The sample as a whole holds a higher share of actives than the screen did. Values without a mark were called inactive.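 How the source made its calls: active = infection cut by 80% or more with cell growth above 90% in both runs; inactive = the rest.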

These compounds were tested on HSV-1 strain 17 YFP-ICP4 in A549 (assay: HSV-1 infection relative to DMSO (ICP4-YFP per H2B-RFP signal); higher = more viral infection (less antiviral activity), active = hit call of the paper). Conditions: 10 µM; 48 h; MOI: 0.1.
Procedure: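 Selleck FDA-approved library (L1300) screened in duplicate at 10 µM on A549 H2B-mRuby cells in 384-well plates, infected with HSV-1 strain 17 YFP-ICP4 at MOI 0.1 one hour before drug addition. Imaged after 2 days at 37°C. Cell growth (H2B-RFP) and infection (ICP4-YFP) are expressed as % of DMSO-treated wells. Hits: growth >90% and infection <20% of DMSO.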
With `Cc1cccc(C)c1N(CC(=O)Nc1ccc(-c2ncon2)cc1)C(=O)C1CCS(=O)(=O)CC1` [Amenamevir] the HSV-1 infection was 2.63% (active). `[OH][Al]([OH])[OH]` [Aluminium hydroxide] was tested, and the HSV-1 infection was 113%. `COc1ccc([C@]2(C#N)CC[C@@H](C(=O)O)CC2)cc1OC1CCCC1` [Cilomilast] gave an HSV-1 infection of 94%. For `COc1cc(O)c(C(=O)Nc2nc(C(=O)NCCN(C(C)C)C(C)C)cs2)cc1OC` [Acotiamide hydrochloride], the HSV-1 infection was 75.1%. For `COc1cc(O)c(C(=O)Nc2nc(C(=O)NCCN(C(C)C)C(C)C)cs2)cc1OC` [Acotiamide], the HSV-1 infection was 116%. `Cc1c(-c2ccc(O)cc2)n(Cc2ccc(OCCN3CCCCCC3)cc2)c2ccc(O)cc12` [Bazedoxifene HCl] was tested, and the HSV-1 infection was 26.6%. Work on `Cc1c(-c2ccc(O)cc2)n(Cc2ccc(OCCN3CCCCCC3)cc2)c2ccc(O)cc12` [Bazedoxifene Acetate] yielded an HSV-1 infection of 31.7%. Work on `CCCSc1nc(N[C@@H]2C[C@H]2c2ccc(F)c(F)c2)c2nnn([C@@H]3C[C@H](OCCO)[C@@H](O)[C@H]3O)c2n1` [Ticagrelor] yielded an HSV-1 infection of 87.1%. Work on `C[C@@H]1CCO[C@H]2Cn3cc(C(=O)NCc4ccc(F)cc4F)c(=O)c(O)c3C(=O)N12` yielded an HSV-1 infection of 122%. In the case of `Cc1cc(N2CCN([C@@H]3CN[C@H](C(=O)N4CCSC4)C3)CC2)n(-c2ccccc2)n1` [Teneligliptin hydrobromide], the HSV-1 infection is reported as 113%. For `CCCCCCCCCCCCCCCCCC(=O)O` [Stearic acid], the HSV-1 infection was 86.7%. `O=C([O-])[C@H](O)[C@@H](O)[C@H](O)[C@H](O)CO.O=C([O-])[C@H](O)[C@@H](O)[C@H](O)[C@H](O)CO.[Ca+2]` [Calcium gluconate] was tested, and the HSV-1 infection was 83.3%. `CC(=O)OCC(CCn1cnc2cnc(N)nc21)COC(C)=O` [Famciclovir] was tested, and the HSV-1 infection was 102%. For `Nc1nc(O)c2ncn(CCC(CO)CO)c2n1` [Penciclovir], the HSV-1 infection was 2.92% (active). `CCC(=O)O[C@]1(C(=O)CCl)[C@@H](C)C[C@H]2[C@@H]3C[C@H](F)C4=CC(=O)C=C[C@]4(C)[C@@]3(F)[C@@H](O)C[C@@]21C` [Halobetasol Propionate] gave an HSV-1 infection of 60.2%. Work on `CCc1ccc(Cc2ccc3c(c2)[C@]2(OC3)O[C@H](CO)[C@@H](O)[C@H](O)[C@H]2O)cc1` [Tofogliflozin(CSG 452)] yielded an HSV-1 infection of 92.2%. Work on `CC[C@H](C)[C@H](N)C(=O)O` [isoleucine] yielded an HSV-1 infection of 114%. `Cc1c(C(=O)NN2CCCCC2)nn(-c2ccc(Cl)cc2Cl)c1-c1ccc(Cl)cc1` [Rimonabant] showed an HSV-1 infection of 94.5%. Compound `CC(C)c1nc(CN(C)C(=O)N[C@@H](CCN2CCOCC2)C(=O)N[C@H](CC[C@H](Cc2ccccc2)NC(=O)OCc2cncs2)Cc2ccccc2)cs1` [Cobicistat (GS-9350)] has an HSV-1 infection of 86.4%. In the case of `CCN(c1cc(-c2ccc(CN3CCOCC3)cc2)cc(C(=O)NCc2c(C)cc(C)[nH]c2=O)c1C)C1CCOCC1` [Tazemetostat (EPZ-6438)], the HSV-1 infection is reported as 106%. With `Nc1cc(N2CCCCC2)nc(N)[n+]1OS(=O)(=O)[O-]` [Minoxidil sulphate] the HSV-1 infection was 97.8%. Compound `N[C@@H](CCC(=O)O)C(=O)[O-].[Na+]` [L-Glutamic acid monosodium salt] has an HSV-1 infection of 84.3%. `Cc1ccc(C(C)C)c(O)c1` [Thymol] showed an HSV-1 infection of 95.3%. `CCC(=O)O[C@@H]1CC(=O)O[C@H](C)C/C=C/C=C/[C@H](O)[C@H](C)C[C@H](CC=O)[C@H](O[C@@H]2O[C@H](C)[C@@H](O[C@H]3C[C@@](C)(O)[C@@H](OC(=O)CC)[C@H](C)O3)[C@H](N(C)C)[C@H]2O)[C@H]1OC` [Midecamycin] showed an HSV-1 infection of 96.5%. Compound `CN(N=O)C(=O)NC1C(O)OC(CO)C(O)C1O` (stereo unspecified) [Streptozotocin (STZ)] has an HSV-1 infection of 73.6%. With `O=C(O)CSc1nnc(Br)n1-c1ccc(C2CC2)c2ccccc12` [Lesinurad] the HSV-1 infection was 87.1%. With `CCCCCOc1ccc(-c2cc(-c3ccc(C(=O)N[C@H]4C[C@@H](O)[C@@H](O)NC(=O)[C@@H]5[C@@H](O)[C@@H](C)CN5C(=O)[C@H]([C@H](O)CC(N)=O)NC(=O)[C@H]([C@H](O)[C@@H](O)c5ccc(O)c(OS(=O)(=O)O)c5)NC(=O)[C@@H]5C[C@@H](O)CN5C(=O)[C@H]([C@@H](C)O)NC4=O)cc3)no2)cc1` [Micafungin Sodium] the HSV-1 infection was 105%. With `CCc1c(Cl)c(O)c(Cl)c(O)c1C(=O)O[C@H]1[C@H](O)[C@H](OC)[C@H](OC/C2=C\C=C\C[C@H](O)/C(C)=C/[C@H](CC)[C@@H](O[C@@H]3OC(C)(C)[C@@H](OC(=O)C(C)C)[C@H](O)[C@@H]3O)/C(C)=C/C(C)=C/C[C@@H]([C@@H](C)O)OC2=O)O[C@@H]1C` [Fidaxomicin] the HSV-1 infection was 126%. In the case of `CC(=C(CCOC(=O)C(C)C)SSC(CCOC(=O)C(C)C)=C(C)N(C=O)Cc1cnc(C)nc1N)N(C=O)Cc1cnc(C)nc1N` (stereo in doubt) [Sulbutiamine], the HSV-1 infection is reported as 92.2%. For `C[N+](C)(C)CC(O)CC(=O)[O-]` (racemic) [DL-Carnitine HCl], the HSV-1 infection was 94.4%. With `Nc1ccc(S(=O)(=O)Nc2cncc(Cl)n2)cc1` [Sulfalozine sodium] the HSV-1 infection was 105%. `C=C[C@]1(C)C[C@@H](OC(=O)CS[C@@H]2C[C@H]3CC[C@@H](C2)N3C)[C@]2(C)[C@H](C)CC[C@]3(CCC(=O)[C@H]32)[C@@H](C)[C@@H]1O` [Retapamulin] was tested, and the HSV-1 infection was 32.7%. `COc1cccc(-c2c(C)n(Cc3c(F)cccc3C(F)(F)F)c(=O)n(C[C@H](NCCCC(=O)O)c3ccccc3)c2=O)c1F` [Elagolix Sodium] gave an HSV-1 infection of 109%. For `OC(c1ccccc1)(c1ccccc1)C12CC[N+](CCOCc3ccccc3)(CC1)CC2` [Umeclidinium bromide], the HSV-1 infection was 100%. `CC1CNc2c(cccc2S(=O)(=O)N[C@@H](CCCNC(=N)N)C(=O)N2CC[C@@H](C)C[C@@H]2C(=O)O)C1` (stereo partly specified) [Argatroban] showed an HSV-1 infection of 99.1%. `CC1CNc2c(cccc2S(=O)(=O)N[C@@H](CCCNC(=N)N)C(=O)N2CC[C@@H](C)C[C@@H]2C(=O)O)C1` (stereo partly specified) [Argatroban Monohydrate] gave an HSV-1 infection of 97.4%.
